Bioassay records from PubChem.
Only some compounds are listed: those with a hit (about 2.7% of all), similar ones and a draw of the others.
MPTP inh = mitochondrial permeability transition pore inhibitors, primary screen, biochemical, isolated mouse mitochondria, absorbance. Ca2+ swelling absorbance, 30 min. inhibition, % at 10 µM. 360,000 tested, 1.4% active. AID 602449, 2012;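 active = inhibition of 50% or more, scaled per plate between neutral and stimulator controls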;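 also: 0% = DMSO wells given calcium and 100% = 1 mM EGTA wells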
SKN-1 inh = suppressors of acrylamide-induced Pgst-4::GFP reporter in worms, primary screen, SKN-1 inhibitor project, whole organism, uHTS, GFP/RFP fluorescence ratio, strain VP596 | C. elegans VP596 Pgst-4::GFP/RFP ratio, 24 h | inhibition, % at 21.8 µM | 360,000 tested, 0.49% active | AID 624304, 2012;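 active = interference check ratio from 0.5 to 1.5 plus GFP to RFP signal ratio inhibition reaching or exceeding a fixed threshold, cut at about 30% in these data, passing the limit was not always enough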
NRP1-CendR mod = modulators of CendR peptide binding to NRP-1, primary screen, biochemical, fluorescence polarization, uHTS | Neuropilin-1 (Homo sapiens), O14786 | inhibition, % at 25 µM | 360,000 tested, 0.85% active | FAM-RPARPAR peptide binding to NRP-1;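 active = inhibition or corrected inhibition above about 18%, plus a signal ratio from 0.5 to 1.5, limit read from the data, passing the limit was not always enough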
CFTR F508del cor = F508del CFTR correction, initial screen, CFBE line, single point; 350,000 tested, 0.36% active; AID 720511, 2013; activity (quench increase), % at 7.58 µM; CFBE cells, YFP halide quenching; stimulated with forskolin plus potentiator P3; % fluorescence drop versus neutral controls;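 active = mean added fluorescence quench of at least 8% versus neutral control, with both replicates also reaching 8%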;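 also: cells transiently co-express mutant CFTR-F508del with the halide-sensitive YFP; corrector assay measuring rescue of mutant channel to the surface after 24 h compound exposure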
ATG4B inh = ATG4B protease inhibitors, primary screen, biochemical, fluorescence, uHTS | inhibition, % at 8.33 µM | Cysteine protease ATG4B (Homo sapiens), Q9Y4P1 | ATG4B cleavage of LC3-PLA2, NBD-HPC fluorescence, 1 h | 340,000 tested, 0.51% active; in the data active = inhibition above about 40%
Target sequence (Q9Y4P1 whole entry, looked up): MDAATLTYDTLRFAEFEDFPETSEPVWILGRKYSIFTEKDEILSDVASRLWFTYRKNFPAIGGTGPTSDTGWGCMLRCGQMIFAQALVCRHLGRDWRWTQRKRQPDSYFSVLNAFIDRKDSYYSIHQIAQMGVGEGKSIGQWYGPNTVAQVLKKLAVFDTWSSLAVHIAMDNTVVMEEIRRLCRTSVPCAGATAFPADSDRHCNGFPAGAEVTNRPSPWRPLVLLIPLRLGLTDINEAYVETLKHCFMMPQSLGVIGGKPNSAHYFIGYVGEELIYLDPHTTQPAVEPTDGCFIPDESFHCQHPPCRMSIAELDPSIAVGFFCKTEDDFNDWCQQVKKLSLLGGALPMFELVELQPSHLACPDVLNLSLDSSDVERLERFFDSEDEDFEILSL
The depositor's hits bear a star; . = no result shown; ! = not active in a repeat.

SMILES	MPTP inh	SKN-1 inh	NRP1-CendR mod	CFTR F508del cor	ATG4B inh
Nc1ccc(S(=O)(=O)Nc2cnc3ccccc3n2)cc1	0	13	-23	11*!	5
COc1cc2c(cc1OC)C(=O)CCS2	-2	-20	31*	.	-9
Cc1ccccc1S(=O)(=O)N1CC(=O)N2[C@H](C1)[C@H](c1ccc(C#Cc3ccccc3)cc1)[C@@H]2CO	.	.	.	4	.
CCOC(=O)c1ccc(NC(=S)Nc2ccc(C)cc2)cc1	9	-7	13	-3	-9
O=C(NCCCN1CCCC1=O)c1cc(S(=O)(=O)N2CCOCC2)c(Cl)cc1Cl	-1	5	6	17*	-1
COc1ccc(O)c(/C=N/NC(=O)c2cccc(N3CCCC3=O)c2)c1	-1	-4	4	3	-16
Cc1ccc(C(=O)N/C(=C\c2ccccc2)C(=O)NCCCn2ccnc2)cc1	-1	1	23*	-4	0
C[C@H](CO)N1C[C@H](C)[C@H](CN(C)S(=O)(=O)c2cn(C)cn2)Oc2ccc(NC(=O)C3CCCCC3)cc2C1=O	.	.	.	0	.
C[C@@H]1CCCCO[C@H](CN(C)C(=O)c2ccccc2)[C@H](C)CN([C@@H](C)CO)C(=O)c2cc(NC(=O)Cc3ccccc3)ccc2O1	.	.	.	-2	.
O=C(C[C@@H]1CC[C@H](NS(=O)(=O)c2ccc(F)cc2)[C@H](CO)O1)N1CCc2ccccc2C1	.	.	.	2	.
Cn1cccc1/C=C1\SC(=S)N(NC(=O)c2cccc(Cl)c2)C1=O	2	38*	-50	.	1
CCCCNC(=O)OCC(CC)NC(=O)OCC(C)C (stereo not drawn)	0	36*	1	.	-13
Cc1cn([C@H]2C[C@H](O)[C@@H](CCC(=O)NCCc3ccc4ccccc4c3)O2)c(=O)[nH]c1=O	0	-1	22*	4	.
CC(=O)NC(CC(=O)Nc1cccc(S(=O)(=O)N2CCOCC2)c1)c1ccccc1 (stereo not drawn)	-2	13	24*	3	-11
CC(C)CC#Cc1ccc2c(c1)O[C@H](CN(C)C(=O)c1cccnc1)[C@H](C)CN([C@@H](C)CO)S2(=O)=O	.	.	.	2	.
O=C(CC(=O)c1ccccc1)Nc1ccc([N+](=O)[O-])cc1	38	-11	25*	3	-5
CCCC(=O)c1c[nH]c(C(=O)NCc2cccnc2)c1	1	-1	3	-1	5
C/C=C/c1cnc2c(c1)C(=O)N([C@@H](C)CO)C[C@H](C)[C@@H](CN(C)S(=O)(=O)c1cn(C)cn1)O2	.	.	.	-3	.
CCC(=O)OC1(C)C(=O)C=C2C=C(c3ccsc3)OC=C2C1=O (stereo not drawn)	4	24	-55	.	82*
CCCN1C(=O)/C(=C/C=C2\N(CC)c3ccccc3C2(C)C)SC1=S	18	78	124	.	5
Cc1noc(C)c1NC(=O)Nc1ccc2c(c1)C(=O)N([C@H](C)CO)C[C@H](C)[C@H](CN(C)C(=O)Nc1ccc3c(c1)OCO3)OCCCC[C@@H](C)O2	.	.	.	-1	.
CC1=C(C(=O)OCc2ccccc2)C(c2ccc([N+](=O)[O-])cc2)NC(=O)N1CCCCCC(=O)O (stereo not drawn)	-1	8	2	-2	-2
CO[C@@H]1CN(C)C(=O)c2cc(NS(=O)(=O)c3ccccc3C)ccc2OC[C@H](C)NC[C@@H]1C	.	.	.	0	.
CCN(CCn1cccn1)C(=O)CCc1nnc(Cc2c[nH]c3ccccc23)o1	2	6	21*	0	-4
Cc1ccc(N=C2NC(=O)/C(=C\c3ccc(C)s3)S2)cc1	-1	38*	-37	1	2
SMILES	MPTP inh	SKN-1 inh	NRP1-CendR mod	CFTR F508del cor	ATG4B inh
O=C(NCc1ccccn1)c1n[nH]c(=O)c2ccccc12	2	-7	-1	8.6*	-3
Cc1cc(NS(=O)(=O)c2ccc(NC(=O)CCCC(=O)O)cc2)nc(C)n1	-1	1	45*	.	1
CC(C)(C)C1CCC(=NNC(=O)c2ccco2)CC1 (stereo not drawn)	-1	-1	8	-1	-3
COC(=O)c1cccc(NC(=O)c2cccc(OC)c2)c1	-3	14	23*	.	1
COc1c(C=O)cc2c3c1CCCN3CCC2	0	4	-7	1	-3
O=C1c2sccc2-c2cccc3cccc1c23	1	32	16	1	.
Cc1cc(C)n2c(SCC(=O)Nc3cccc(S(N)(=O)=O)c3)nnc2n1	0	10	24*	6	-8
C[C@H](CO)N1C[C@H](C)[C@@H](CN(C)C(=O)Nc2ccc3c(c2)OCO3)Oc2c(NS(=O)(=O)c3ccc(F)cc3)cccc2C1=O	1	4	31*	-2	-4
CO[C@@H]1CN(C)C(=O)c2cc(NC(=O)C3CCCC3)ccc2OC[C@@H](C)N(C(=O)CC2CC2)C[C@@H]1C	.	.	.	1	.
CN(C)c1ccc2nc3ccc(=[N+](C)C)cc-3sc2c1	48	37*	13	0	1
Nc1ccc(Br)c2c1C(=O)c1ccccc1C2=O	.	.	.	.	17
CC(C)NC(=O)N[C@H]1C=C[C@@H](CC(=O)NCCN2CCCC2)O[C@@H]1CO	.	.	.	0	.
Cc1ccc(S(=O)(=O)N2CCCCC2C(=O)O)s1 (stereo not drawn)	-1	-14	46*	2	-5
CC(C)(C)NC(=O)c1cccc2c1-c1ccccc1C2=O	0	-2	2	10*	0
Cc1ccc2nc(-c3ccc(NC(=S)NC4CC(C)(C)NC(C)(C)C4)cc3)sc2c1	32	84*	-12	-15	14
Cc1ccc(NC(=O)c2nc[nH]c2C(=O)N[C@@H](C)c2ccccc2)cc1	2	-9	32*	-1	-10
CC(=O)CSc1nc2ccccc2s1	0	34*	11	.	-3
Cc1ccc(S(=O)(=O)N2CCOCC2)cc1C(=O)NCc1cccs1	-1	2	0	-5	0
CCn1nc(C)cc1C(=O)Sc1cccc(Cl)c1	-1	-4	-18	2	-2
CC1=NN(c2ccccc2)C(=O)C1N=Nc1ccc(N)cc1 (stereo not drawn)	7	41*	-13	.	-7
COC(=O)c1ccc2nc(-c3ccc(C#N)cc3)c(Cc3cccc(F)c3)n2c1	1	2	-9	5	.
COc1ccc(-c2ccc3c(=O)cc(-c4ccsc4)oc3c2)cn1	0	47*	-209	2	11
